Our source for the AC50 and outcome values is PubChem BioAssay (EPA / NIEHS).

Where “and” joins values, the source holds several entries; their conditions need not be identical. Equal values may be shown once. More than one record can exist for a structure, and the calls need not agree. Calls of active or inactive are those of the source. The calls were made as follows: active = hit-call score of the fitted dose curve at least 0.9, where 1 is the maximum; inactive = score below 0.9.

Read-out in this assay: Insulin-like growth factor-binding protein 1 (IGFBP1), IGFBP1 (gene 3484)
The assay can be described thus: LTEA_HepaRG_IGFBP1: Life Technologies and Expression Analysis (LTEA) Assay for Insulin-like growth factor-binding protein 1 (IGFBP1) using HepaRG (AID 2283508). The note with it: mRNA level, 48 h; actives raise or lower the signal. On the procedure:
LTEA_HepaRG is a cell based, multiplexed-readout assay that uses HepaRG, a human liver cell line, with measurements taken at 48 hours after chemical dosing on a 96-well plate.LTEA_HepaRG_IGFBP1 is one of 102 assay component(s) measured in the LTEA HepaRG cell culture assay. It is a marker of Cell proliferation, survival, death.Data from the assay component LTEA_HepaRG_IGFBP1 was analyzed into 1 endpoint. This assay endpoint, LTEA_HepaRG_IGFBP1, was analyzed with bidirectional fitting relative to DMSO as the negative control and baseline of activity. Using a type of inducible reporter, measures of mRNA induction for gain or loss-of-signal activity can be used to understand regulation of transcription factor activity. To generalize the intended target to other relatable targets, this assay endpoint is annotated to the transporter intended target family, where the subfamily is hormone carrier protein.
A total of 1060 chemcials from the ToxCast library were tested in eight-point concentration-response experiments. Cell culture and cytotoxicity assays were conducted at Thermo Fisher Scientific's Custom Services facility (Madison, WI). A single lot of human HepaRG cells (Thermo Fisher Scientific, Frederick, MD) was used for the cell culture experiments. 96-well format collagen type I coated plates of human HepaRG cells were prepared using established methods. Briefly, cryopreserved HepaRG cells were thawed, plated at a density of approximately 100,000 cells/well in HepaRG Thaw, Plate, and General Purpose media (HPRG770, Thermo Fisher Scientific), and incubated for 48 hours. 0.5% DMSO was selected as vehicle control to balance the requisite need of DMSO in HepaRG cultures to maintain differentiation (for example, baseline metabolism, proportions of hepatocytes vs. cholangiocytes), while enabling further hepatic receptor pathway activation (for example, PXR and CAR) in response to chemical exposure. 48 hours after plating, the culture medium was replaced with HepaRG Serum-Free Incudtion Media. Cells were exposed to each test chemical in duplicate and maintained in CO2 incubators for another 48 hours. Chemical plates were thawed to room temperature and 200x concentrations of treatment groups were prepared. 8-point conentration-reponse curves were made with the highest exposure at 100 uM, followed by half-log dilutions, all in 0.5% DMSO. Each test plate contained variouse controls, induction positive controls (1mM phenobarbital), cytotoxicity positive controls ([…] aflatoxin B1), vehicle controls (0.5% DMSO), and total lysis controls (0.5% DMSO). Cell morphology images were taken using an Essen IncuCyte FLR automated microscope, with six 96-well plates imaged in about 24 minutes. Images were captured and exported and JPEG files. Spent culture media was transfered to black-well plates for the LDH assay, and remaining media was sorted at -80 C for later use. Cells were treated with RLT buffer and frozen until shipped for gene expression analysis. Total RNA was isolated from the cell suspension in 75 uL of Buffer RLT (Qiagen, Germantown, MD 20874) by Quintiles/Expression Analysis (Durham, NC) using a custom isolation procedure. Total RNA from each plate well was transferred to a preamplification plate. Fluidigm's 96.96 Dynamic ArrayTM (Fluidigm, Amsterdam, the Netherlands) technology was used for gene expression analyses by quantitative reverse transcription polymerase chain reaction (qRT-PCR, performed by Quintiles/Expression Analysis, Durham, NC)89. Standard TaqManTM Assays (Applied Biosystems/ThermoFisher Scientific, Foster City, CA) were used to assess the expression of 93 genes selected based on their selectivity and sensitivity to important hepatic receptors known to be modulated by environmental chemicals; importance in human hepatocyte functionality; and hepatotoxicity. […]
Turning to `CCCN(CCOc1c(Cl)cc(Cl)cc1Cl)C(=O)n1ccnc1`, the AC50 was 24.4 µM (active).
In the case of `Oc1cc(Cl)ccc1Oc1ccc(Cl)cc1Cl`, the result was inactive and the AC50 is 71.9 µM (active).
With `CNC(=O)Oc1ccccc1OC(C)C`, the outcome was inactive.
On the same count and under the same terms, as for `CCC(C)Nc1c([N+](=O)[O-])cc(C(C)(C)C)cc1[N+](=O)[O-]` (stereo not given), the entry is “inactive”.
Consider `CCOC1Oc2ccc(OS(C)(=O)=O)cc2C1(C)C` (stereo not given), for which the AC50 is 79.4 µM (active).
As for `CC(C)(C)C(O)/C(=C\c1ccc(Cl)cc1Cl)n1cncn1` (stereo not given), the AC50 was 56.9 µM (active).
Take `CC(C)OC(=O)Nc1cccc(Cl)c1`: the molecule was called inactive.
For `O=S1OCC2C(CO1)C1(Cl)C(Cl)=C(Cl)C2(Cl)C1(Cl)Cl` (stereo not given), the AC50 is 83.4 µM (active).
The same measure, in the same setting: as for `CC[C@H](C)[C@H]1O[C@]2(C=C[C@@H]1C)C[C@@H]1C[C@@H](C/C=C(\C)[C@@H](O[C@H]3C[C@H](OC)[C@@H](O[C@H]4C[C@H](OC)[C@@H](O)[C@H](C)O4)[C@H](C)O3)[C@@H](C)/C=C/C=C3\CO[C@@H]4[C@H](O)C(C)=C[C@@H](C(=O)O1)[C@]34O)O2` (tested in a mixture with another compound), the figure is 11.6 µM (active); as for `CCOCN(C(=O)CCl)c1c(C)cccc1CC`, 63 µM (active).
Consider `COP(=S)(OC)Oc1ccc([N+](=O)[O-])cc1`, for which the molecule was called inactive.
In the case of `O=C(Nc1ccccc1)Nc1cnns1`, the AC50 is 83.5 µM (active).
Turning to `CC(C)N(C(=O)COc1nnc(C(F)(F)F)s1)c1ccc(F)cc1`, the outcome was inactive.
As to `N#Cc1c(Cl)c(Cl)c(Cl)c(C#N)c1Cl`, the AC50 is 3.27 µM (active).
In the case of `O=S(=O)(O)C(F)(F)C(F)(F)C(F)(F)C(F)(F)C(F)(F)C(F)(F)C(F)(F)C(F)(F)F`, the result was inactive; the AC50 is 77.6 µM (active) and 50 µM (active).
For `CCCN(CCC)c1c([N+](=O)[O-])cc(C(F)(F)F)cc1[N+](=O)[O-]`, the outcome was inactive.
Regarding `O=C(O)CCCOc1ccc(Cl)cc1Cl`, the molecule was called inactive.
`CNC(=O)CSP(=S)(OC)OC`: the call was inactive.
Turning to `Oc1ccc(Cl)cc1Cc1ccccc1`, the AC50 is 75.2 µM (active) and 88.5 µM (active); the molecule was classed as inactive.
For `O=C1c2ccccc2C(=O)N1SC(Cl)(Cl)Cl`, the molecule was classed as inactive.
The same measure, in the same setting: the result for `CCc1ccc(C(=O)NN(C(=O)c2cc(C)cc(C)c2)C(C)(C)C)cc1` reads “inactive”; that for `Clc1ccccc1-c1nnc(-c2ccccc2Cl)nn1`, “inactive”; that for `CNC(=O)/C=C(\C)OP(=O)(OC)OC`, “inactive”.
The same measure, in the same setting: the result for `N#CN` reads “inactive”.
The same measure, in the same setting: as for `CCN(CC)C(=O)SCc1ccc(Cl)cc1`, the entry is “inactive”.
In the case of `CC1(c2ccc(Oc3ccccc3)cc2)OC(=O)N(Nc2ccccc2)C1=O` (stereo not given), the AC50 is 13.4 µM (active).
`O=[N+]([O-])/N=C1\NCCN1Cc1ccc(Cl)nc1`: the result was inactive.
`CCC(C)(NC(=O)c1cc(Cl)c(C)c(Cl)c1)C(=O)CCl` (stereo not given): the AC50 was 80.8 µM (active).
In the case of `COc1nn(CSP(=S)(OC)OC)c(=O)s1`, the outcome was inactive.
Same read-out and setting: the result for `CN1CSC(=S)N(C)C1` reads “inactive”.
Same read-out and setting: the result for `CC(C)(C)C(O)C(Oc1ccc(Cl)cc1)n1cncn1` (stereo not given) reads “inactive”.
Same read-out and setting: the result for `O=C(O)C(F)(F)C(F)(F)C(F)(F)C(F)(F)C(F)(F)C(F)(F)C(F)(F)F` reads “inactive”.
With `Cc1[nH]c(=O)n(C(C)(C)C)c(=O)c1Cl`, the AC50 is 50 µM (active).
With `COP(=O)(OC)OC=C(Cl)Cl`, the outcome was inactive.
Still for that read-out and setting: the result for `COP(=S)(OC)Oc1ccc(SC)c(C)c1` reads “inactive”; that for `O=C(NC(=O)c1c(F)cccc1F)Nc1ccc(OC(F)(F)C(F)OC(F)(F)F)c(Cl)c1` (stereo not given), “inactive”; that for `CC1(C)C(C=C(Cl)Cl)C1C(=O)OC(C#N)c1ccc(F)c(Oc2ccccc2)c1` (stereo not given), “inactive”.

In general, AC50 refers to the concentration giving half of the maximal activity seen.
